We go through eleven molecules from PubChem BioAssay (NCATS).

Results filed as inconclusive are left out. The source made the active and inactive calls. Calls follow the shape of the dose curve; as a rule, active = well fitted curve in the direction sought with a large enough effect; inconclusive = small, poorly fitted or top-dose-only effect, or another doubt; inactive = no such curve, though single readings can be large; an effect the other way counts as inactive or inconclusive.

One assay concerns the target Furin (Homo sapiens) (UniProt P09958). The assay can be described thus: Furin counterscreen qHTS for Zika virus inhibitors (AID 1347149). Also: nearly all actives have a fitted effect of over 70% in size. Also: potency is read from the fitted curve at half-maximal effect. The following applies: furin enzymatic counterscreen, fluorogenic substrate; series mostly up to 57.5 µM. An outline of the steps: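 Counterscreen measures cleavage of 2 microM BOC-RVRR-AMC, below its ~15 microM Km, by 5 nM full-length human furin at pH 7.0 after a 15-min compound preincubation. Inhibition derives from the 15-min fluorescence increase at 37C.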
A general note: Counterscreens check selectivity or assay interference.

The subject of assay [1] is Zika virus NS2B-NS3 protease (unlinked complex). The experiment in a line: Confirmatory screen GU AMC qHTS for Zika virus inhibitors (AID 1347153).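 Also: enzyme at 25 nM with substrate at 10 µM below its Km of 18.3 µM; potency is read from the fitted curve at half-maximal effect; nearly all actives have a fitted effect of over 70% in size.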 The conditions noted are these: Recombinant NS2B-NS3 protease, AMC substrate fluorescence. The gist of the method:
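Noncovalent NS2B hydrophilic domain/NS3 protease complex (25 nM) in 10 mM Tris-HCl pH 8.0, 0.01% Tween 20 was preincubated 15 min at room temperature with compounds. Then 10 µM AMC substrate (Km 18.3 µM) was added; fluorescence was read over 15 min and fitted to a 4-parameter Hill equation.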
On the technique in general: qHTS replaces the single test concentration by a dilution series.

Assay [2] concerns Zika virus NS2B-NS3 protease. The assay can be described thus: Primary screen GU AMC qHTS for Zika virus inhibitors (AID 1347154). Also: nearly all actives have a fitted effect of over 70% in size. Also: potency is read from the fitted curve at half-maximal effect. The following applies: Zika NS2B-NS3 unlinked protease, AMC fluorogenic substrate; series mostly up to 54.1 µM. An outline of the steps: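 Unlinked Zika NS2B hydrophilic domain/NS3 protease domain noncovalent complex (25 nM final) in 10 mM Tris-HCl pH 8.0, 0.01% Tween 20, with AMC peptide substrate. Fluorescence (ex 340, em 450 nm) change over 15 min, room temperature; percent inhibition fitted to 4-parameter Hill equation.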

Assay [3] is described as follows: Confirmatory screen GU Rhodamine qHTS for Zika virus inhibitors qHTS (AID 1347157). Also: nearly all actives have a fitted effect of over 70% in size. Also: potency is read from the fitted curve at half-maximal effect. The conditions noted are these: purified enzyme assay, Rhodamine110 substrate fluorescence, 15 min; series mostly up to 65.2 µM. An outline of the steps: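 Enzyme 25 nM in Tris-HCl pH 8.0 + 0.01% Tween 20; compounds up to 114 microM, 15 min RT dark; + Rhod110 substrate 1.5 microM; read t0 and 15 min; delta fluorescence → % inhibition → 4-parameter Hill fit.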

The test system of assay [4] is Zika virus NS2B-NS3 protease (unlinked). The experiment in a line: Optimization of GU AMC qHTS for Zika virus inhibitors: Unlinked NS2B-NS3 protease assay (AID 1347151). Also: nearly all actives have a fitted effect of over 80% in size. The conditions noted are these: recombinant ZIKV NS2B-NS3 protease, fluorogenic AMC substrate; series mostly up to 52.5 µM. An outline of the steps:
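Percent inhibition is derived from the 15-min change in AMC fluorescence, normalized against no-inhibitor and no-enzyme controls, then fitted to a 4-parameter Hill curve. Aprotinin was the intraplate control.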

For assay [5], the target named is N-terminal Xaa-Pro-Lys N-methyltransferase 1 (Homo sapiens) (UniProt Q9BV86). The experiment in a line: qHTS Assay for Inhibitors of N-terminal methyltransferase 1 (NTMT1): LOPAC validation of the NTMT1 SAHH-coupled ThioGlo3 Assay (AID 1347143). The conditions noted are these: recombinant NTMT1, SAHH-coupled ThioGlo3 fluorescence; series mostly up to 114 µM. An outline of the steps:
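In this qHTS pilot against the LOPAC set, 125nM NTMT1 met compounds tested at multiple concentrations, and fluorescence was normalized to background.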

Chain of Furin (Homo sapiens) (P09958 whole entry, looked up): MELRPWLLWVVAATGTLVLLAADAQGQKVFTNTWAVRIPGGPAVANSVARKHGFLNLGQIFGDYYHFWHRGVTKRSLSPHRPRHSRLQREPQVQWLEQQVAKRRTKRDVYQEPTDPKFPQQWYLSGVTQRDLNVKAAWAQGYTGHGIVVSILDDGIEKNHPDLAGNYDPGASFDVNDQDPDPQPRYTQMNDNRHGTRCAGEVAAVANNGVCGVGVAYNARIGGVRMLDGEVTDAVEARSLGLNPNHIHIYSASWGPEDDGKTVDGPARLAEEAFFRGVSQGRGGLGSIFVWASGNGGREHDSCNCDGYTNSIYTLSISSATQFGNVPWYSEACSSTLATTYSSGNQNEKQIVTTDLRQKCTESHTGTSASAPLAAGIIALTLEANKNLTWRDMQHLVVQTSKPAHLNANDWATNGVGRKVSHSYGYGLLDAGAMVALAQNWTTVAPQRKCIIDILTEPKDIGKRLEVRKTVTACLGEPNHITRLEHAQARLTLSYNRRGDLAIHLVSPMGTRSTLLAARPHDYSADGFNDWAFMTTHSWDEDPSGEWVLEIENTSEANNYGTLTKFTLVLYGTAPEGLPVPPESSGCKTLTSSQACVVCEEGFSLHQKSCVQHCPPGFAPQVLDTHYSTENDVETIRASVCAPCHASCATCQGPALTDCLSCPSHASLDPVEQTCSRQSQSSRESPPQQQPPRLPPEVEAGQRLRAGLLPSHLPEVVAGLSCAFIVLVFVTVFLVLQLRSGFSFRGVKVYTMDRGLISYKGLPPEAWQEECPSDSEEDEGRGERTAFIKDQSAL
Chain of N-terminal Xaa-Pro-Lys N-methyltransferase 1 (Homo sapiens) (Q9BV86 whole entry, looked up): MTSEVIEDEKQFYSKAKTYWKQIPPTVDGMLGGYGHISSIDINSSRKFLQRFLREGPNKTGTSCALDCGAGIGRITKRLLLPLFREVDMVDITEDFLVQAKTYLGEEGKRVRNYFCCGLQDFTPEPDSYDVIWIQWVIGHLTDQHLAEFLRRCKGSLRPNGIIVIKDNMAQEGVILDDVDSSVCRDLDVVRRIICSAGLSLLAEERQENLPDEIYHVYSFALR

On to `CC1CCC(C(=O)N(c2cc(C#CC(C)(C)C)sc2C(=O)O)C2CCC(O)CC2)CC1` (stereo not drawn), for which the Potency entry with Furin (Homo sapiens) is “inactive”.

Regarding `Cc1ccn(-c2ccc(-c3ncco3)cc2)c(=O)c1-c1ccc2nc(N)ncc2c1`, the values for the Potency (with Furin (Homo sapiens); in assay [1]; in assay [2]) were 21.5 µM (active), 30.4 µM (active) and 21.5 µM (active), respectively. `O=c1c(O)c(-c2ccc(O)cc2)oc2cc(O)cc(O)c12`: the Potency result (with Furin (Homo sapiens); in assay [2]; in assay [3]) was “inactive” each time. With `Clc1ccc(C(c2ccc(Cl)cc2)n2cc[n+](CC(OCc3ccc(Cl)cc3Cl)c3ccc(Cl)cc3Cl)c2)cc1` (stereo not drawn), in assay [4], the Potency entry was “inactive”. Regarding `COC(=O)N[C@H](C(=O)N1CCC[C@@H]1c1ncc(-c2ccc(-c3ccc(-c4cnc([C@@H]5CCCN5C(=O)[C@@H](NC(=O)OC)C(C)C)[nH]4)cc3)cc2)[nH]1)C(C)C`, in assay [2], the Potency was 30.4 µM (active). Consider `COc1cc(Nc2ncc(F)c(Nc3ccc4c(n3)NC(=O)C(C)(C)O4)n2)cc(OC)c1OC`, for which, in assay [2], the Potency result is “inactive”. In the case of `O=C(O)CCc1nc(-c2ccccc2)c(-c2ccccc2)o1`, the Potency entry in assay [5] and in assay [2] was “inactive” throughout. With `CCN(CC)C(=O)c1ccc(O)c(OC)c1`, the Potency result in assay [4] and in assay [2] was “inactive” in each case.

Take `CC1=C(/C=C/C(C)=C/C=C/C(C)=C/C(=O)Nc2ccc(O)cc2)C(C)(C)CCC1`: the Potency entry in assay [5] and in assay [2] was “inactive” each time.

With `COc1ccc(-n2c(C)c([N+](=O)[O-])c3ccc(O)cc32)cc1`, the Potency entry in assay [2] is “inactive”. In the case of `CC(C)(C)OC(=O)N[C@H]1CCCCCC=C[C@@H]2C[C@@]2(C(=O)NS(=O)(=O)C2CC2)NC(=O)[C@@H]2C[C@@H](OC(=O)N3Cc4cccc(F)c4C3)CN2C1=O`, the Potency in assay [3] is 49.4 µM (active).
